PubChem BioAssay (Tox21)
Values without a mark were called inactive. Results filed as inconclusive are left out. A call without a number means that no potency is given here. Activity calls are given as the source filed them. Unless noted, the call rests on the fitted dose curve; in most records, active means well fitted curve in the direction sought with a large enough effect in the repeat runs; inconclusive means weak or mixed curves; inactive means no such curve, though single readings can be large; an effect the other way counts as inactive or inconclusive.

Key:
[1] = molecular target: Thyrotropin receptor (Homo sapiens) (UniProt P16473); assay: qHTS assay to identify small molecule antagonists of the thyroid stimulating hormone receptor (TSHR) signaling pathway (AID 1259385; calls by dose curve; further: nearly all actives have a fitted effect of over 20% in size)
Method in brief: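 TSHR-HEK293 cells (800/well) plated 18 h, then compounds with Ro20-1724 and TSH at 1.5 ng/mL final, 30 min at room temperature. cAMP quantified by HTRF (cAMP-d2/anti-cAMP-cryptate, 1 h); 15 concentrations in triplicate.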

[2] = qHTS assay to identify small molecule agonists of the estrogen receptor alpha (ER-alpha) signaling pathway in the presence of an antagonist - cell viability counter screen (AID 1259386);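 further: series mostly up to about 92 µM; cells exposed to compounds for 22 h at 37 °C before the viability read; nearly all actives have a fitted effect of over 30% in size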
Method in brief: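 Read-out: CellTiter-Fluor fluorescence after 1hr reagent incubation, measured in the same wells as the luciferase readout. VM7Luc4E2 cells were exposed to 15 compound concentrations with 10.0nM ICI-182,780 for 22hr at 37C.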

[3] = molecular target: Progesterone receptor (Homo sapiens) (UniProt P06401); assay: qHTS assay to identify small molecule agonists of the progesterone receptor (PR) signaling pathway (AID 1346784; calls by dose curve; further: nearly all actives have a fitted effect of over 30% in size)
Method in brief: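 HEK 293T PR-UAS-bla reporter cells, 2% charcoal-stripped FBS; 6 hr settle at 37C/5% CO2, compound (DMSO) 16 hr, LiveBLAzer B/G FRET substrate 2 hr RT, fluorescence intensity read.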

[4] = molecular target: Progesterone receptor (Homo sapiens) (UniProt P06401); assay: qHTS assay to identify small molecule antagonists of the progesterone receptor (PR) signaling pathway (AID 1346795; active means well fitted inhibition curve with a large enough effect in the signal ratio in the repeat runs, not every such curve was filed as active; the % refers to the signal ratio; further: potency means the concentration at half of the fitted maximal effect)
Method in brief: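 Beta-lactamase reporter, HEK293T PR-UAS-bla line; 2% charcoal-stripped FBS; 6 hr pre-incubation, 37C/5% CO2. Compound + R5020 1 nM final, 16 hr. LiveBLAzer B/G FRET substrate, 2 hr RT; fluorescence intensity read.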

[5] = qHTS assay to identify small molecule antagonists of the progesterone receptor (PR) signaling pathway - cell viability counter screen (AID 1346798); further: series mostly up to about 92 µM; nearly all actives have a fitted effect of over 50% in size
Method in brief: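 Luminescence readout (CellTiter-Glo, 30 min, RT) of viability in PR-UAS-bla HEK293T cells exposed to compound and R5020 agonist for 16 hr at 37C, 5% CO2; run in the same wells as the beta-lactamase reporter read.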

[6] = qHTS assay to identify small molecule agonists of the progesterone receptor (PR) signaling pathway - cell viability counter screen (AID 1346799; calls by dose curve; further: nearly all actives have a fitted effect of over 45% in size)
Method in brief: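 HEK293T PR-UAS-bla, 3,000 cells/well, 2% charcoal-stripped FBS; 6 h settle, compound 16 h at 37C/5% CO2; LiveBLAzer 2 h RT, then CellTiter-Glo 30 min RT, luminescence read.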

[7] = qHTS assay to identify small molecule antagonists of the TGF-beta/Smad signaling pathway - cell viability counter screen (AID 1346824); further: nearly all actives have a fitted effect of over 50% in size
Method in brief: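 SBE-bla HEK 293T cells, incubated overnight, then compound plus 0.25 ng/mL TGF-beta1 (stock added) for 5 hr at 37 C. Viability was read in the same wells by CellTiter-Glo luminescence after 30 min at room temperature.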

[8] = qHTS assay to identify small molecule agonists of the TGF-beta/Smad signaling pathway - cell viability counter screen (AID 1346829); further: top concentration of the series differs between compounds; nearly all actives have a fitted effect of over 45% in size
Method in brief: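 Here the cytotoxicity of library compounds is measured in SBE-bla HEK 293T cells treated for 5 hr, using CellTiter-Glo added to wells already read for the beta-lactamase reporter.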

[9] = qHTS assay to identify small molecule agonists of the TGF-beta/Smad signaling pathway (AID 1346859; active means well fitted activation curve with a large enough effect in the signal ratio in the repeat runs, not every such curve was filed as active; the % refers to the signal ratio; further: series mostly up to about 77 µM)
Method in brief: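 Read-out: fluorescence at 460 and 530 nm (405 nm excitation) after a 2 hr room-temperature incubation with beta-lactamase FRET substrate. SBE-bla HEK 293T cells had been treated with test compounds for 5 hr at 37 C.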

[10] = molecular target: Thyrotropin-releasing hormone receptor (Homo sapiens) (UniProt P34981); assay: qHTS assay to identify small molecule antagonists of the thyrotropin-releasing hormone receptor (TRHR) signaling pathway (AID 1346877; active means well fitted inhibition curve with a large enough effect in the repeat runs, not every such curve was filed as active; further: series mostly up to about 51 µM)
Method in brief: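 HEK293/TRHR cells, 18 h, 37 °C; Ca2+ dye 2 h; cpd 5 min RT; TRH 1 nM final; fluorescence read 3 min, 1 s intervals; 15 concs, triplicate.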

Sequence of Thyrotropin receptor (Homo sapiens) (P16473 whole entry, looked up): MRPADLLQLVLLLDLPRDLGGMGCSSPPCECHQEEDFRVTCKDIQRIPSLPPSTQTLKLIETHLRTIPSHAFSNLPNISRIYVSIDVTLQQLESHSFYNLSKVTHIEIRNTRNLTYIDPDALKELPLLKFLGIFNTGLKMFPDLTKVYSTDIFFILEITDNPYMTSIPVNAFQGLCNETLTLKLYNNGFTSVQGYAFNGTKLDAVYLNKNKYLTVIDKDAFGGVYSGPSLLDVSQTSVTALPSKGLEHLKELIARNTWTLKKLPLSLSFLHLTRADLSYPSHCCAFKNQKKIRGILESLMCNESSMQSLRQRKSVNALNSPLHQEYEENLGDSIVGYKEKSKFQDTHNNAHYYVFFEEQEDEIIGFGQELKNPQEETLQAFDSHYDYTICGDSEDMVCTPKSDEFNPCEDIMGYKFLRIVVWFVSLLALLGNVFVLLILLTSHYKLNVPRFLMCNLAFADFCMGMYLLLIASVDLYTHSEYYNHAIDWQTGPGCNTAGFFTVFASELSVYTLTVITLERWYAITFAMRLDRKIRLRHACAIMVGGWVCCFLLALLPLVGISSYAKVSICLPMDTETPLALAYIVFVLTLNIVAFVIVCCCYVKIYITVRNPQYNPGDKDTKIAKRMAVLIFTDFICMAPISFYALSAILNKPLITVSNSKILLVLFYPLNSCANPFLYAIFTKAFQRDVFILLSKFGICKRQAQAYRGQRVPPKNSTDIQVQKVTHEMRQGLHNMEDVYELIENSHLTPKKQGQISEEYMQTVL
Sequence of Progesterone receptor (Homo sapiens) (P06401 whole entry, looked up): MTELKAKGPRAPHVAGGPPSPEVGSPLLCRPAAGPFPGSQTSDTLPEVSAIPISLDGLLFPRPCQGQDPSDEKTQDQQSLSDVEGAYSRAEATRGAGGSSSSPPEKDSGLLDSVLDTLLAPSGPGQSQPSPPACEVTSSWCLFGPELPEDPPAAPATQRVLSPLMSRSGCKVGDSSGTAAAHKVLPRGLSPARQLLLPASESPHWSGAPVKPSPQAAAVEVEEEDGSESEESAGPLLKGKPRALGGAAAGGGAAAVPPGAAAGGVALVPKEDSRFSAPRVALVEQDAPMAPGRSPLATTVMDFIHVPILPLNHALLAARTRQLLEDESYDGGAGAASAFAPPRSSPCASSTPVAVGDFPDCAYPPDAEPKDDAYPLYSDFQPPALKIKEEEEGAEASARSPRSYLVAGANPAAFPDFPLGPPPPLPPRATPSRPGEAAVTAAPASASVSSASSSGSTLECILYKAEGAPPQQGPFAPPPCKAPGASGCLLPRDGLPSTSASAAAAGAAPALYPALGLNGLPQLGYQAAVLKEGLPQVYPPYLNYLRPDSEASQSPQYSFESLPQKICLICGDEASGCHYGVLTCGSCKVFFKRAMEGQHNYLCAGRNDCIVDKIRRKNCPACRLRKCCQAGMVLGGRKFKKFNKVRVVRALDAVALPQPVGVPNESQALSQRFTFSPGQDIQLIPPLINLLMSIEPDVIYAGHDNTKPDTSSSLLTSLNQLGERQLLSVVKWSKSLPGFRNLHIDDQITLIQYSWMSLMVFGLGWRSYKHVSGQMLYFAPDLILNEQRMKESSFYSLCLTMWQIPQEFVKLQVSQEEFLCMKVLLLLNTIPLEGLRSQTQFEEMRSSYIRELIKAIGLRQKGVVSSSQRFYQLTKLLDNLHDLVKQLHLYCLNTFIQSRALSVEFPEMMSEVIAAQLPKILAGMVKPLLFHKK
Sequence of Thyrotropin-releasing hormone receptor (Homo sapiens) (P34981 whole entry, looked up): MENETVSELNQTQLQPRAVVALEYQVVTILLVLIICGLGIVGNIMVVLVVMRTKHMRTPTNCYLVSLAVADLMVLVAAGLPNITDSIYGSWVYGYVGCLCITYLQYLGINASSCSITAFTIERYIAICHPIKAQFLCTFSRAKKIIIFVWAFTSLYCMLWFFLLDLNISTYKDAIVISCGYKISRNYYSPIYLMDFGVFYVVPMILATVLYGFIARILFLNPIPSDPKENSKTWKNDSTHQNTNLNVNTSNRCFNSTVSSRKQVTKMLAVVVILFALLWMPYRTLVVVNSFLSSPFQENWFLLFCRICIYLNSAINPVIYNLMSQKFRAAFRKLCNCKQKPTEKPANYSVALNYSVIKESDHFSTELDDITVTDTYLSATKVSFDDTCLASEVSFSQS

Row | SMILES | Potency [1] | Potency [2] | Potency [3] | Potency [4] | Potency [5] | Potency [6] | outcome [7] | outcome [8] | outcome [9] | outcome [10]
1 | C[C@@H](O)[C@H]1C(=O)N2C(C(=O)O)=C(S[C@@H]3CN[C@H](CNS(N)(=O)=O)C3)[C@H](C)[C@H]12 | inactive | inactive | inactive | inactive | inactive | inactive | inactive | inactive | inactive | inactive
2 | NC(=O)c1ccccc1 | inactive | inactive | inactive | inactive | inactive | inactive | inactive | inactive | inactive | inactive
3 | CCCCC(CC)COCCC#N (stereo not given) | inactive | inactive | inactive | inactive | inactive | inactive | inactive | inactive | inactive | inactive
4 | COc1ccc(/C(C)=C/C(=O)O)c(OC)c1 | inactive | inactive | inactive | inactive | inactive | inactive | inactive | inactive | inactive | 
5 | O=C(OCCOCCOCCOC(=O)c1ccccc1)c1ccccc1 | inactive | inactive | inactive | inactive | inactive | inactive | inactive | inactive | inactive | inactive
6 | CCC(C)CCCC(C)(C)O (stereo not given) | inactive | inactive | inactive | inactive | inactive | inactive | inactive | inactive | inactive | inactive
7 | CC1(C)CC(=O)CC(C)(C)N1 | inactive | inactive | inactive | inactive | inactive | inactive | inactive | inactive | inactive | inactive
8 | O=C(OCCCCCOC(=O)c1ccccc1)c1ccccc1 | inactive | inactive | inactive | inactive | inactive | inactive | inactive | inactive | inactive | inactive
9 | CCCCCCCCCCCCCCCCC(=O)O | inactive | inactive | inactive | inactive | inactive | inactive | inactive | inactive | inactive | inactive
10 | O=C(OC1C[C@H]2CC[C@@H](C1)[N+]21CCCC1)C(O)(c1ccccc1)c1ccccc1 (stereo not given in full) | inactive | inactive | inactive | inactive | inactive | inactive | inactive | inactive | inactive | inactive
11 | CCCCCCCCC(=O)OCC(C)OC(=O)CCCCCCCC (stereo not given) | inactive | inactive | inactive | inactive | inactive | inactive | inactive | inactive | inactive | inactive
12 | Clc1nc2ccccc2nc1Cl | inactive | inactive | inactive | inactive | inactive | inactive | inactive | inactive | inactive | inactive
13 | CCCCCCCCCCCCSCCOCCO | inactive | inactive | inactive | inactive | inactive | inactive | inactive | inactive | inactive | inactive
14 | CCCCCCCCCCCC(=O)OCC | inactive | inactive | inactive | inactive | inactive | inactive | inactive | inactive |  | 
15 | Nc1ccc(C(=O)Oc2ccccc2)c(O)c1 | inactive | inactive | inactive | 23.7 µM (active) | inactive | inactive | inactive | inactive | inactive | inactive
16 | CC(C)=CCCC(C)C=O (stereo not given) | inactive | inactive | inactive | inactive | inactive | inactive | inactive | inactive | inactive | inactive
17 | C/C=C1\[C@H]2C=C(C)C[C@]1(N)c1ccc(=O)[nH]c1C2 | inactive | inactive | inactive | inactive | inactive | inactive | inactive | inactive | inactive | inactive
18 | Nc1ncnc2c1ncn2[C@@H]1O[C@H](CO)[C@@H](O)[C@H]1O | inactive | inactive | inactive | inactive | inactive | inactive | inactive | inactive | inactive | inactive
19 | CCCCOC(=O)CC#N | inactive | inactive | inactive | inactive | inactive | inactive | inactive | inactive | inactive | 
20 | CC(CCl)OC(C)CCl (stereo not given) | inactive | inactive | inactive | inactive | inactive | inactive | inactive | inactive | inactive | inactive
21 | CC1(C)C(=O)NC(=O)N1CO | inactive | inactive | inactive | inactive | inactive | inactive | inactive | inactive | inactive | 
22 | CC(=O)Nc1ccccc1O | inactive | inactive | inactive | inactive | inactive | inactive | inactive | inactive | inactive | inactive
23 | C=C[Si]1(C)O[Si](C)(C=C)O[Si](C)(C=C)O[Si](C)(C=C)O1 (stereo not given) | inactive | inactive | inactive | inactive | inactive | inactive | inactive | inactive | inactive | inactive
24 | O=C(c1ccc(Cl)cc1)c1ccc(Cl)cc1 | inactive | inactive | inactive | inactive | inactive | inactive | inactive | inactive | inactive | inactive
